A selection: hits, their analogues and other compounds. The true share with any hit is near 1.8%.
MLLE-PAM2 inh – inhibitors of microRNA-mediated deadenylation, human PABP1 MLLE binding; P11940; GST-MLLE / FITC-PAM2 fluorescence polarization; inhibition, % at 20 µM; hit rate 0.36% among 360,000; AID 588489; in the data active = inhibition above about 35%, passing the limit was not always enough
eIF4H inh – inhibitors of RNA binding by human eIF4H | inhibition, % at 35 µM | Q15056 | eIF4H fluorescence polarization binding assay | hit rate 0.94% among 290,000;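 also: calls also rest on retests at 20 µM and on dose response follow-up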
EBV gp42 block – inhibitors of Epstein-Barr virus glycoprotein 42; AID 1085; inhibition, % (tested at 21.74 µM); Fluorescence polarization binding assay, mP read-out; hit rate 0.42% among 220,000; Q1HVG2; in the data active = inhibition above about 50%
Target sequence (Q1HVG2 whole entry, looked up): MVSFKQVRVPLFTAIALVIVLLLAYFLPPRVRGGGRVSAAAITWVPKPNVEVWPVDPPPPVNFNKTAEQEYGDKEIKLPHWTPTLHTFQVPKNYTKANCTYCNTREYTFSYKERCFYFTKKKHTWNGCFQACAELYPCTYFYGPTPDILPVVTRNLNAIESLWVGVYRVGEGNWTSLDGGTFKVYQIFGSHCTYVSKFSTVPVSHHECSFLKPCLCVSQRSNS
MEX-5 binding – C. elegans MEX-5 TCR-2 RNA binding activity; AID 1832; hit rate 0.38% among 300,000; Q9XUB2; MEX-5/FITC-TCR2 RNA binding, fluorescence polarization; hits give low values; activity score (negative = inhibition of binding), % at 10 µM;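 active = inhibition past about -25% in most replicates, and total fluorescence under double the plate's negative control median, limit read from the data; inconclusive = replicates evenly split on the limit, or fluorescence at least double controls; inactive = too little inhibition in most replicates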
PABP polyA inh – PABP-poly(A) binding inhibition | P11940 | PABP-poly(A) RNA binding, fluorescence polarization | calls only at 35 µM | hit rate 1% among 290,000 | AID 2014;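 also: calls also rest on retests at 20 µM and on dose response follow-up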
Numbers stand for hits; 0 = inactive; ? = inconclusive; - = not tested or not shown; + = active, no number. Unless noted, no rule for the calls is given here.

SMILES	MLLE-PAM2 inh	eIF4H inh	EBV gp42 block	MEX-5 binding	PABP polyA inh
COc1cccc2c1C(=O)c1c(O)c3c(c(O)c1C2=O)C[C@@](O)(C(C)=O)C[C@@H]3O[C@H]1C[C@H](N)[C@H](O)[C@H](C)O1	0	?	+	-	0
O=C1C=C(c2ccccc2Oc2ccccc2)C[C@@H](c2ccc(F)cc2)C1	0	-	-	-	-
CN1CC(=O)Nc2ccccc2C1=O	0	0	-	0	0
Oc1ccccc1OCc1nc2ccccc2s1	0	0	0	0	0
Cc1ccc(N=C2NC(=O)/C(=C/C=C/c3ccco3)S2)cc1	0	76.5	0	0	+
COC(=O)COc1ccc(C2Nc3c(Cl)ccc(C(=O)O)c3C3C=CCC32)cc1 (stereo not drawn)	0	0	0	0	+
CCOc1cc(C(c2c(C)[nH][nH]c2=O)c2c(C)[nH][nH]c2=O)cc([N+](=O)[O-])c1O	0	0	-	-68.5	0
Cc1ccccc1C(=O)NN1C(=O)CSC1=S	0	0	0	0	0
Cc1ccc(-n2c(SCC(=O)N/N=C/c3c(C)nn(-c4ccccc4)c3C)nc3ccccc3c2=O)cc1	38	0	0	0	0
O=C(O)CSc1cc(C(=O)c2cc(F)ccc2O)cn2c(=O)c3c(-c4ccccc4)csc3nc12	0	50	0	0	0
CCn1c(CC(=O)Nc2ccccc2F)nnc1SCC(=O)NC1=NCCS1	0	-	-	-	-
CCC(CC)C(=O)N(C)c1c(C)nc2c(OCc3ccc(C#N)cc3)cccn12	0	-	-	-	-
N#CC1c2ccccc2-c2ccccc2N1C(=O)c1ccccc1 (stereo not drawn)	0	-	-	-	-
Nc1cccc2c(=O)c3ccccc3[nH]c12	0	92	-	0	+
CCCn1c(=N)c(C(=O)NCC2CCCO2)cc2c(=O)n3cccc(C)c3nc21 (stereo not drawn)	0	0	0	-27	0
COc1cc(C(O)c2nc(-c3csc4ccccc34)cs2)ccc1F (stereo not drawn)	0	-	-	-	-
CC(=O)Nc1c2c3c(cccc3n(C)c1=O)C(=O)c1ccccc1-2	0	0	0	0	0
CCCNC(=O)C1(C)CCCN(Cc2ccc(C(F)(F)F)cc2)C1 (stereo not drawn)	0	-	-	-	-
CCC(=Nc1ccc(N)cc1)C1=C(O)C(C(=O)OC)C(C)(C)CC1=O (stereo not drawn)	0	103.3	0	0	+
O=[N+]([O-])c1cccc(C(=S)N2CCN(c3ccc(F)cc3)CC2)c1	76	0	0	0	0
O=C(Nc1ccc(F)cc1)C(NC1CCCCC1)c1ccccc1 (stereo not drawn)	0	2.7	0	0	+
CCN(CC)c1ncnc2c1[nH]c1ccccc12	0	71.5	0	0	+
COc1ccccc1N1C(C)=CC(=C(C#N)c2nc3ccccc3s2)C=C1C	0	?	164	-38	0
CCc1nc2ccc(C(=O)N3CCN(S(=O)(=O)CC)CC3)cn2c1N(CC)C(=O)NCCc1ccccc1	0	-	-	-	-
C/C(=N\NC(=S)Nc1cccc(C)c1)c1ccccc1	40	0	0	0	0
SMILES	MLLE-PAM2 inh	eIF4H inh	EBV gp42 block	MEX-5 binding	PABP polyA inh
CCCS(=O)(=O)NC(=O)C1(C)CCN(C(=O)c2ccc(OC)cc2OC)C1 (stereo not drawn)	0	-	-	-	-
COc1ccc(-c2n[nH]nc2C2=CC(=O)CC(C)(C)C2)cc1	0	-	-	-	-
OCC1CSC(=S)N1Cc1ccccc1 (stereo not drawn)	0	-	-	-	-
CCc1ccc(/C=C2\SC(=S)N(CCCC(=O)Nc3cc(C)on3)C2=O)cc1	0	-	-	-	-
COc1cc(C[C@@H](C)[C@@H](C)Cc2ccc(O)c(OC)c2)ccc1O	0	-	-	-	-
N#Cc1c2n(c3c(-c4ccccc4)ncnc13)CCC2	0	0	0	0	0
O=C(CSc1ncccn1)NN=C1CCCCCC1	0	82	0	0	+
CCOC(=O)c1ccc(N2C(=O)CC(Sc3ncccn3)C2=O)cc1 (stereo not drawn)	41	0	-	0	0
Cc1ccc(NC(=O)/C(C#N)=C/c2ccc(C)s2)c(C)c1	0	?	0	-54	?
CCOn1c(=O)c(-c2cc3ccccc3o2)[n+]([O-])c2ccccc21	0	0	0	-42.8	0
NC(=S)NN=C1c2cc(S(=O)(=O)N3CCOCC3)ccc2-c2ccc(S(=O)(=O)N3CCOCC3)cc21	40	0	0	0	0
CCNC(=O)c1cc2c(=O)n3cccc(C)c3nc2n(CCc2ccccc2)c1=N	0	0	0	-66	0
CCc1nc2ccc(C(=O)NCCCN3CCCC3=O)cn2c1N(CC)C(C)=O	0	-	-	-	-
CCOC(=O)c1sc2nc3c(SCCC(=O)O)cc(C(=O)c4cc(OC)ccc4O)cn3c(=O)c2c1C	0	0	79	0	0
OC(Cc1cccc(Br)c1)c1ncc(-c2cccc(C(F)(F)F)c2)[nH]1 (stereo not drawn)	0	-	-	-	-
Oc1[nH]c2ccccc2c1N=Nc1ccccc1	0	?	101.5	-41.8	?
COc1cc2c(cc1OC)C(c1ccc3c(c1)Cc1ccccc1-3)OC(=O)C2 (stereo not drawn)	0	-	-	-	-
Cc1cc(C)n(-c2ncc3c(n2)N(CCO)CCOC3=O)n1	0	0	0	0	0
COc1cccc(N2CCN(C(=O)c3ccc(OC)c(S(=O)(=O)NC4CC4)c3)CC2)c1	0	-	-	-	-
O=C(c1ccccn1)N(Cc1ccco1)C1(C(=O)Nc2ccc(Br)cc2)CCCCC1	0	-	-	-	-
O=C(NC(=S)Nc1cccnc1)c1cc2ccccc2o1	41	0	0	0	0
O=C1N=C(N2CCOCC2)S/C1=C1\C(=O)N(Cc2ccccc2)c2ccc(Br)cc21	-	0	-	-	0
COc1ccccc1C(=O)NN1C(=O)/C(=C/c2cccn2C)SC1=S	-	0	0	-	+
Cc1cc2cc(C(c3nnnn3Cc3ccco3)N3CCc4ccccc4C3)c(=O)[nH]c2cc1C (stereo not drawn)	0	63	0	0	+
CCc1nc2ccc(C(=O)Nc3cccc(OCC(=O)N(C)C)c3)cn2c1N(C)Cc1cc2ccccc2s1	0	-	-	-	-
CC1C/C(=C/c2ccncc2)C(=O)/C(=C/c2ccncc2)C1 (stereo not drawn)	0	0	0	0	0
CCOC(=O)C1(CC2CC2)CCN(Cc2ccc(OC)cc2F)CC1	0	89	0	0	0
C/C(=N\NC(=O)c1cc(O)ccc1O)c1cccc(NC(=O)c2ccc(Cl)cc2)c1	0	90	-	0	+
Cc1ccsc1C(=O)N1CCC1(C)C(=O)NS(=O)(=O)c1ccccc1C(F)(F)F (stereo not drawn)	0	-	-	-	-
Cn1cccc1/C=C1\SC(=S)N(NC(=O)c2ccccc2)C1=O	0	?	0	-	0

Assay outcomes as filed in PubChem.
